# Test results as given in PubChem BioAssay (NCI).
# Compounds without any hit were thinned out: in the full panel of roughly 83,000, 20% have a hit.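 96-well plates, one dose, 48 hours. Percent growth reported; active if below 10.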 Active and inactive are the calls of the source.
# Tested on: MDA-MB-468 breast
# Test: NCI-60 one-dose screen, 48 h (100 = growth as untreated, 0 = no growth, -100 = all killed)
# Conditions: 10 µM unless noted
row,SMILES,growth
1,CCCCN(CCCC)CCC(=O)c1ccc(OC)c2ccccc12,-18.7% (active)
2,CNCCCn1c2c(c3ccc(F)cc3c1=O)C(=O)c1cc(OC)cnc1-2,-47.6% (active)
3,O=C(CSc1ccc2nnc(-c3cccc(F)c3)n2n1)Nc1ccc2c(c1)OCO2,23% (inactive)
